Source: PubChem BioAssay (NCATS)
Records with an inconclusive call do not appear. Entries that show only a call come without a potency. Values without a mark were called inactive. Active and inactive are the calls of the source. Calls follow the shape of the dose curve; as a rule, active = well fitted curve in the direction sought with a large enough effect; inconclusive = small, poorly fitted or top-dose-only effect, or another doubt; inactive = no such curve, though single readings can be large; an effect the other way counts as inactive or inconclusive.

How the values were obtained:
W2 = experiment: qHTS profiling for inhibitors of Plasmodium falciparum proliferation (AID 504749); also: nearly all actives have a fitted effect of over 60% in size; details: P. falciparum in erythrocytes, SYBR Green DNA, 72 h; series mostly up to 28.7 µM
Method in brief: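 Quantitative HTS: compounds pinned into medium, infected erythrocytes added (0.3% parasitemia, 2.5% hematocrit), 72 h culture at 37 C under 5% CO2. Saponin/Triton lysis with SYBR Green I, overnight RT, then fluorescence read.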

CRL-7250 = normal cell line; experiment: Cytotoxic Profiling of Annotated Libraries Using Quantitative High-Throughput Screening (AID 1296008); details: Five cell lines viability, CellTiter-Glo ATP luminescence, 48-72 h; max response: hits give low values; also: nearly all actives have a fitted effect of over 60% in size
Method in brief: (§1)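 Compounds were pin-transferred onto cells and incubated 48 or 72 hr at 37 degree Celsius, 95% humidity. CellTiter-Glo was added, plates sat 10 min at room temperature, then ATP-coupled luminescence was imaged as the viability read-out.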

HEK293 = experiment: as above; details: Five cell lines viability, CellTiter-Glo ATP luminescence, 48-72 h; max response: hits give low values
Method in brief: as §1

HaCat [1] = experiment: as above; details: Five cell lines viability, CellTiter-Glo ATP luminescence, 48-72 h; max response: hits give low values
Method in brief: as §1

NIH3T3 = experiment: as above; details: Five cell lines viability, CellTiter-Glo ATP luminescence, 48-72 h; max response: hits give low values
Method in brief: as §1

MCC-13 = experiment: qHTS assay to identify novel small-molecules to repurpose for Merkel cell carcinoma treatment (AID 1296009); details: MCC and control cell lines, CellTiter-Glo viability, 72 h; series mostly up to 46 µM; also: nearly all actives have a fitted effect of over 60% in size
Method in brief: (§2)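 Viability readout: ATP luminescence (CellTiter-Glo) after 72 hr drug exposure at 37 degree celsius. Dose-response format was 8 points for NPC and 11 points for MIPE; data normalized to in-plate controls.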

MCC-26 = experiment: as above; details: MCC and control cell lines, CellTiter-Glo viability, 72 h; series mostly up to 46 µM
Method in brief: as §2

MKL-1 = experiment: as above; details: MCC and control cell lines, CellTiter-Glo viability, 72 h; series mostly up to 46 µM
Method in brief: as §2

MKL-2 = experiment: as above; details: MCC and control cell lines, CellTiter-Glo viability, 72 h; series mostly up to 46 µM
Method in brief: as §2

UISO = experiment: as above; details: MCC and control cell lines, CellTiter-Glo viability, 72 h; series mostly up to 46 µM
Method in brief: as §2

WaGa = experiment: as above; details: MCC and control cell lines, CellTiter-Glo viability, 72 h; series mostly up to 46 µM
Method in brief: as §2

C33A = experiment: Primary qHTS to identify gynecologic anti-cancer compounds using libraries of approved drugs and bioactive compounds (AID 1345084); details: Gynecologic cancer cell panel viability, ATPlite luminescence, 48 h; series mostly up to 57.5 µM; also: nearly all actives have a fitted effect of over 55% in size
Method in brief: (§3)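 Cell viability after 48 h drug treatment, ATPlite luminescence readout; five doses.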

CAOV3 = experiment: as above; details: Gynecologic cancer cell panel viability, ATPlite luminescence, 48 h; series mostly up to 57.5 µM
Method in brief: as §3

CASKI = experiment: as above; details: Gynecologic cancer cell panel viability, ATPlite luminescence, 48 h; series mostly up to 57.5 µM
Method in brief: as §3

Es-2 = experiment: as above; details: Gynecologic cancer cell panel viability, ATPlite luminescence, 48 h; series mostly up to 57.5 µM
Method in brief: as §3

HeLa = experiment: as above; details: Gynecologic cancer cell panel viability, ATPlite luminescence, 48 h; series mostly up to 57.5 µM
Method in brief: as §3

HACAT [2] = experiment: qHTS assay to identify novel small-molecules to repurpose for Merkel cell carcinoma treatment (AID 1296009); details: MCC and control cell lines, CellTiter-Glo viability, 72 h; at 44.8 µM (top of the series) unless noted; also: nearly all actives have a fitted effect of over 60% in size
Method in brief: as §2

KB-3-1 = experiment: Cytotoxic Profiling of Annotated Libraries Using Quantitative High-Throughput Screening (AID 1296008); details: Five cell lines viability, CellTiter-Glo ATP luminescence, 48-72 h; max response: hits give low values; also: nearly all actives have a fitted effect of over 60% in size
Method in brief: as §1
Potency is read from the fitted curve at half-maximal effect.

## Cc1ccccc1OCC(O)CO (stereo unspecified)
W2
  Potency: inactive
CRL-7250
  outcome: inactive
HEK293
  max response: -6.66%
HaCat [1]
  max response: 0.0907%
NIH3T3
  max response: -27.4%
MCC-13
  Potency: inactive
MCC-26
  Potency: inactive
MKL-1
  Potency: inactive
MKL-2
  Potency: inactive
UISO
  Potency: inactive
WaGa
  Potency: inactive
C33A
  Potency: inactive
CAOV3
  Potency: inactive
CASKI
  Potency: inactive
Es-2
  Potency: inactive
HeLa
  Potency: inactive

## O=C1C(CCS(=O)c2ccccc2)C(=O)N(c2ccccc2)N1c1ccccc1 (stereo unspecified)
W2
  Potency: inactive
CRL-7250
  max response: -1.85%
HEK293
  max response: -3.91%
HaCat [1]
  outcome: inactive
NIH3T3
  max response: -2.37%
HACAT [2]
  outcome: inactive
MCC-13
  Potency: inactive
MCC-26
  Potency: inactive
UISO
  Potency: inactive
WaGa
  Potency: inactive
C33A
  Potency: inactive
CAOV3
  Potency: inactive
CASKI
  Potency: inactive
Es-2
  Potency: inactive
HeLa
  Potency: inactive

## COc1cc(C(=S)N2CCOCC2)ccc1O
W2
  Potency: inactive
CRL-7250
  max response: -4.16%
HEK293
  max response: -23.8%
HaCat [1]
  max response: -11.5%
NIH3T3
  max response: -6.82%
MCC-13
  Potency: inactive
MCC-26
  Potency: inactive
MKL-1
  Potency: inactive
MKL-2
  Potency: inactive
UISO
  Potency: inactive
WaGa
  Potency: inactive
C33A
  Potency: inactive
CAOV3
  Potency: inactive
CASKI
  Potency: inactive
Es-2
  Potency: inactive
HeLa
  Potency: inactive

## Cc1cccc(C)c1NC(=O)c1ccccc1C(=O)O
W2
  Potency: inactive
CRL-7250
  outcome: inactive
HEK293
  max response: 0.24%
HaCat [1]
  max response: 1.31%
KB-3-1
  max response: -0.148%
NIH3T3
  max response: -5.01%
MCC-13
  Potency: inactive
MKL-1
  Potency: inactive
MKL-2
  Potency: inactive
UISO
  Potency: inactive
WaGa
  Potency: inactive
C33A
  Potency: inactive
CASKI
  Potency: inactive
Es-2
  Potency: inactive
HeLa
  Potency: inactive

## CCCN(CCC)S(=O)(=O)c1ccc(C(=O)O)cc1
W2
  Potency: inactive
CRL-7250
  max response: -3.77%
HEK293
  max response: 3.98%
HaCat [1]
  Potency: 18800 nM (active)
KB-3-1
  max response: 20.4%
MCC-13
  Potency: inactive
MCC-26
  Potency: inactive
MKL-1
  Potency: inactive
MKL-2
  Potency: inactive
UISO
  Potency: inactive
WaGa
  Potency: inactive
C33A
  Potency: inactive
CAOV3
  Potency: inactive
CASKI
  Potency: inactive
Es-2
  Potency: inactive
HeLa
  Potency: inactive

## Cc1cc(C)cc(OCC2CNC(=O)O2)c1 (stereo unspecified)
CRL-7250
  max response: 2.93%
HEK293
  max response: 3.06%
HaCat [1]
  max response: -13.4%
NIH3T3
  max response: 0.518%
MCC-13
  Potency: inactive
MCC-26
  Potency: inactive
MKL-1
  Potency: inactive
MKL-2
  Potency: inactive
UISO
  Potency: inactive
WaGa
  Potency: inactive
C33A
  Potency: inactive
CAOV3
  Potency: inactive
CASKI
  Potency: inactive
Es-2
  Potency: inactive
HeLa
  Potency: inactive

## COc1cc([C@H]2Oc3cc([C@H]4Oc5cc(O)cc(O)c5C(=O)[C@@H]4O)ccc3O[C@@H]2CO)ccc1O
CRL-7250
  outcome: inactive
HEK293
  max response: -17.6%
HaCat [1]
  max response: -5.16%
KB-3-1
  max response: 47.9%
MCC-13
  Potency: inactive
MCC-26
  Potency: inactive
MKL-1
  Potency: inactive
MKL-2
  Potency: inactive
UISO
  Potency: inactive
WaGa
  Potency: inactive
C33A
  Potency: inactive
CAOV3
  Potency: inactive
CASKI
  Potency: inactive
Es-2
  Potency: inactive
HeLa
  Potency: inactive

## O=C(O)Cc1csc(-c2ccc(Cl)cc2)n1
W2
  Potency: inactive
CRL-7250
  max response: -17.8%
HEK293
  max response: -0.458%
HaCat [1]
  max response: -16.3%
NIH3T3
  max response: 1.14%
MCC-13
  Potency: inactive
MCC-26
  Potency: inactive
MKL-1
  Potency: inactive
MKL-2
  Potency: inactive
UISO
  Potency: inactive
WaGa
  Potency: inactive
C33A
  Potency: inactive
CAOV3
  Potency: inactive
CASKI
  Potency: inactive
Es-2
  Potency: inactive
HeLa
  Potency: inactive

## Nc1nc(Cl)nc2c1ncn2[C@@H]1O[C@H](CO)[C@@H](O)[C@@H]1F
CRL-7250
  Potency: 596 nM (active)
HEK293
  Potency: 1500 nM (active)
HaCat [1]
  Potency: 1060 nM (active)
KB-3-1
  max response: 2.36%
NIH3T3
  Potency: 1190 nM (active)
MKL-1
  Potency: 119 nM (active)
WaGa
  Potency: 94.4 nM (active)
CAOV3
  Potency: 1120 nM (active)
Es-2
  Potency: 316 nM (active)
HeLa
  Potency: inactive

## CCOc1ccc(NC(C)=O)cc1
W2
  Potency: inactive
CRL-7250
  max response: -21.4%
HEK293
  max response: -5.15%
HaCat [1]
  max response: -1.35%
NIH3T3
  max response: -7.54%
MCC-13
  Potency: inactive
MCC-26
  Potency: inactive
MKL-1
  Potency: inactive
MKL-2
  Potency: inactive
UISO
  Potency: inactive
WaGa
  Potency: inactive
C33A
  Potency: inactive
CAOV3
  Potency: inactive
CASKI
  Potency: inactive
Es-2
  Potency: inactive
HeLa
  Potency: inactive

## Nc1ccc(C(=O)NCC(=O)O)cc1
W2
  Potency: inactive
CRL-7250
  max response: -1.17%
HEK293
  max response: 0.145%
HaCat [1]
  max response: 0.603%
KB-3-1
  max response: 28.3%
NIH3T3
  max response: -6.17%
MCC-26
  Potency: inactive
MKL-1
  Potency: inactive
MKL-2
  Potency: inactive
UISO
  Potency: inactive
WaGa
  Potency: inactive
C33A
  Potency: inactive
CAOV3
  Potency: inactive
CASKI
  Potency: inactive
Es-2
  Potency: inactive
HeLa
  Potency: inactive

## O=C(c1ccc(F)cc1)C1CCN(CCn2c(=S)[nH]c3ccccc3c2=O)CC1
W2
  Potency: 2390 nM (active)
CRL-7250
  max response: -5.62%
HEK293
  max response: -98.9%
KB-3-1
  max response: 8.09%
NIH3T3
  max response: -46.6%
MCC-13
  Potency: inactive
MCC-26
  Potency: inactive
MKL-1
  Potency: inactive
MKL-2
  Potency: inactive
C33A
  Potency: inactive
CAOV3
  Potency: inactive
CASKI
  Potency: inactive
Es-2
  Potency: inactive
HeLa
  Potency: inactive

## COc1ccc2c(c1)c1c3n2CCN(C)C3=NCC1
W2
  Potency: inactive
CRL-7250
  outcome: inactive
HEK293
  max response: 3.32%
KB-3-1
  max response: 0.417%
NIH3T3
  max response: 0.478%
MCC-13
  Potency: inactive
MCC-26
  Potency: inactive
MKL-1
  Potency: inactive
MKL-2
  Potency: inactive
UISO
  Potency: inactive
WaGa
  Potency: inactive
C33A
  Potency: inactive
CAOV3
  Potency: inactive
CASKI
  Potency: inactive
Es-2
  Potency: inactive
HeLa
  Potency: inactive

## O=C(Nc1ccc([N+](=O)[O-])cc1)Nc1ccc([N+](=O)[O-])cc1
W2
  Potency: 2390 nM (active)
CRL-7250
  max response: -8.01%
HEK293
  Potency: 8410 nM (active)
HaCat [1]
  outcome: inactive
HACAT [2]
  outcome: inactive
MCC-13
  Potency: inactive
MKL-1
  Potency: inactive
MKL-2
  Potency: inactive
UISO
  Potency: inactive
WaGa
  Potency: inactive
C33A
  Potency: inactive
CAOV3
  Potency: inactive
CASKI
  Potency: inactive
Es-2
  Potency: inactive
HeLa
  Potency: inactive
